# Test results: PubChem BioAssay (NCATS)
# Values without a mark were called inactive. Results filed as inconclusive are left out. A call without a number means that no potency is given here. Active and inactive are the calls of the source. Unless noted, calls follow the shape of the dose curve; as a rule, active = well fitted curve in the direction sought with a large enough effect; inconclusive = small, poorly fitted or top-dose-only effect, or another doubt; inactive = no such curve, though single readings can be large; an effect the other way counts as inactive or inconclusive.
# How the values were obtained:
# [1] = target: Beta-2 adrenergic receptor (Homo sapiens) (UniProt P07550); assay: qHTS validation assay of beta-arrestin-biased ligands of beta2-adrenergic receptor (AID 485366)
# Method in brief: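 Agonism was measured as beta-arrestin recruitment to recombinant beta2-AR, releasing tTA to drive luciferase. Cells were exposed for 18 hr at 37 degrees C to a series up to 46 microM. %Activity from corrected luminescence gave concentration-response curves.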
# [2] = target: Thioredoxin reductase 1, cytoplasmic (Rattus norvegicus) (UniProt O89049); assay: qHTS Assay for Substrates of Mammalian Selenoprotein Thioredoxin Reductase 1 (TrxR1) (AID 488772);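 also: series mostly up to about 57 µM; a drop in NADPH fluorescence below the no-compound background marks a TrxR1 substrate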
# Method in brief: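 In this dual-purpose format, potential substrates are identified from the first fluorescence read after selenite addition, not from the 8-minute delta. Rat enzyme is preincubated with NADPH and then with compound at ~22 deg C.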
# [3] = target: Thioredoxin reductase 1, cytoplasmic (Rattus norvegicus) (UniProt O89049); assay: qHTS Assay for Inhibitors of Mammalian Selenoprotein Thioredoxin Reductase 1 (TrxR1) (AID 488773); details: Potency: inhibition; also: nearly all actives have a fitted effect of over 40% in size; also: potency is read from the fitted curve at half-maximal effect
# Method in brief: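 Inhibition is scored from the loss of NADPH fluorescence between first and last reads of an 8-min kinetic run. Selenite (400 uM) was the substrate, added after 15 min compound preincubation at room temperature.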
# [4] = target: Flap endonuclease 1 (Homo sapiens) (UniProt P39748); assay: qHTS Validation Assay for the Inhibitors of Human Flap endonuclease 1 (FEN1) (AID 488816)
# Method in brief: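 qHTS format: compounds and 10 nM FEN1 incubated 15 min at room temperature before adding 50 nM substrate. Cleavage followed by reads at 0 and 15 min; normalized data fitted to a four-parameter Hill curve.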
# [5] = target: M-phase phosphoprotein 8 (Homo sapiens) (UniProt Q99549); assay: qHTS Validation Assay for Inhibitors for MPP8 Chromodomain Interactions with Methylated Histone Tails (AID 488949); also: top concentration of the series differs between compounds; nearly all actives have a fitted effect of over 55% in size
# Method in brief: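 MPP8 (50 nM) was pre-bound to 50 nM biotinylated H3(1-18)K9me3 peptide in PBS pH 7.4 with 0.01% Tween-20. Compounds were then added for 30 min at room temperature, and complex disruption was read by AlphaScreen with streptavidin donor and nickel-chelate acceptor beads.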
# [6] = target: Methanococcus maripaludis chaperonin (MmCpn) (UniProt Q6LX38); assay: High-Throughput Screening for Modulators of Cytosolic Chaperonin Activity: MmCpn Primary Screen (AID 488978);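 also: 50 nM MmCpn enzyme hydrolysing 30 µM ATP at 37 °C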
# Method in brief: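 MmCpn at 50 nM final was preincubated 5 min at RT with compound. ATP was then added at 30 uM final for 10 min at 37 C. ADP formed was detected by Transcreener HTRF (665/590 nm).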
# [7] = target: D(1A) dopamine receptor (Homo sapiens) (UniProt P21728); assay: HTS Assay for Allosteric Agonists of the Human D1 Dopamine Receptor: Primary Screen for Agonists (AID 488981)
# Method in brief: (§1)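 Calcium flux in an inducible, force-coupled HEK293 Trex D1 line (overnight at 30 C): agonist mode is the 180 s kinetic read after compound; potentiator mode is the following 180 s read after dopamine at EC20.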
# [8] = target: D(1A) dopamine receptor (Homo sapiens) (UniProt P21728); assay: HTS Assay for Allosteric Agonists of the Human D1 Dopamine Receptor: Primary Screen for Potentiators (AID 488982)
# Method in brief: as §1
# [9] = target: D(1A) dopamine receptor (Homo sapiens) (UniProt P21728); assay: HTS Assay for Allosteric Agonists of the Human D1 Dopamine Receptor: Primary Screen for Antagonists (AID 488983);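 also: calcium flux response to an EC80 dopamine challenge measured with no-wash dye; nearly all actives have a fitted effect of over 65% in size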; also: potency is read from the fitted curve at half-maximal effect
# Method in brief: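 Kinetic fluorescence at 1 cycle/sec tracked intracellular calcium in force-coupled, tetracycline-inducible HEK293 T-REx D1 cells. Loss of response to an EC80 dopamine dose, given 180 s after compound, marked antagonists.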
# [10] = Validation screen for small molecules that induce genotoxicity in human embryonic kidney (HEK293T) cells expressing luciferase-tagged ELG1 (AID 493106); also: potency is read from the fitted curve at half-maximal effect
# Method in brief: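 Cells were dispensed at 2,000 per well, then 23 nL compound or DMSO was pinned in. After 16 hr at 37 °C and 5% CO2, ONE-Glo reagent was added. Luciferase activity was measured following 30 min at room temperature.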
# [11] = target: ATPase family AAA domain-containing protein 5 (Homo sapiens) (UniProt Q96QE3); assay: Validation screen for small molecules that inhibit ELG1-dependent DNA repair in human embryonic kidney (HEK293T) cells expressing luciferase-tagged ELG1 (AID 493107);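 also: cells co-treated with the DNA-damaging agent 5-fluorouridine alongside compound; series mostly up to about 46 µM; inhibitors lower the ELG1-luciferase luminescence signal; nearly all actives have a fitted effect of over 70% in size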
# Method in brief: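 Cells are dispensed in 1536-well format, then 5-fluorouridine and compound are pinned in. After a 16 hr incubation at 37 °C and 5% CO2, ONE-Glo is added and luciferase measured on a CCD imager.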
# [12] = target: Transient receptor potential cation channel subfamily V member 1 (Homo sapiens) (UniProt Q8NER1); assay: HTS Assay for Compounds that Act as Enhancers of the Vanilloid Receptor 1 (AID 488979)
# Method in brief: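 Calcium influx kinetics via Fluo-8 (480/520 nm) in TRPV1-expressing cells, 2000/well cultured overnight at 35.5C. Compound-alone read 3 min (agonist phase), followed by EC20 capsaicin challenge for 2 min (enhancer phase).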
# [13] = target: Thyrotropin receptor (Homo sapiens) (UniProt P16473); assay: qHTS Assay for Antagonists of the Thyroid Stimulating Hormone Receptor (AID 488980); also: series mostly up to about 58 µM
# Method in brief: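 TSHR-transfected HEK293 cells (2000/well) in HEPES-buffered HBSS with 70 uM RO 20-1724 were stimulated with 4 nM TSH (EC80, final) in the presence of compound. cAMP was measured by HTRF competition after lysis and 30 min at RT.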
# [14] = target: Thyrotropin-releasing hormone receptor (Homo sapiens) (UniProt P34981); assay: qHTS for Small Molecule Agonists and Allosteric Enhancers of Human TRH Receptor: Validation Screen for Agonists (AID 493127;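 active = calcium activation more than 3 SD above the typical response in the agonist read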;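 also: intracellular calcium rise by fluo-8 fluorescence before TRH EC20 addition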); details: TRH receptor agonist cell assay; at 2 µM; hits give high values
# Method in brief: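 Compounds are added by online pintool to dye-loaded TRHR cells while fluorescence is recorded every second. A rise in calcium signal during the agonist read marks activation; a later 10 nM TRH addition (EC20) serves the separate enhancer mode.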
# [15] = target: Chromobox protein homolog 1 (Homo sapiens) (UniProt P83916); assay: qHTS Validation Assay for Inhibitors of HP1-beta Chromodomain Interactions with Methylated Histone Tails (AID 488953); also: nearly all actives have a fitted effect of over 50% in size; also: potency is read from the fitted curve at half-maximal effect
# Method in brief: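 Disruption of preformed HP1-beta:H3K9me3 peptide complexes (both 50 nM, PBS pH 7.4 with 0.01% Tween-20) is measured by AlphaScreen after 30 min compound exposure at room temperature, using streptavidin donor and nickel chelate acceptor beads at 10 ug/mL final.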
# [16] = target: ATP-dependent 6-phosphofructokinase (Trypanosoma brucei brucei) (UniProt O15648); assay: qHTS Validation Assay to Find Inhibitors of T. brucei phosphofructokinase (AID 485368)
# Method in brief: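 ADP-Glo luminescence, two-step: residual ATP depleted, then ADP converted to ATP for luciferase. Enzyme 1.25 nM, F6P 0.5 mM, ATP 0.1 mM, pH 8.0 TEA buffer, 45 min RT. Curves fitted and classed by quality and efficacy.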
# [17] = Quantitative high throughput screen for delayed death inhibitors of the malarial parasite plastid, 96 hour incubation (AID 488745);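 also: luciferase-expressing P. falciparum in erythrocytes at 2% hematocrit and 0.1% parasitemia; series mostly up to about 29 µM; nearly all actives have a fitted effect of over 70% in size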
# Method in brief: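 Readout is firefly luciferase luminescence from an integrated reporter in P. falciparum; lower signal marks inhibited growth. Cultures at 2% hematocrit and 0.1% parasitemia were treated with compound across two generations (96 h, 37 C, 5% CO2).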
# [18] = Quantitative high throughput screen for delayed death inhibitors of the malarial parasite plastid, 48 hour incubation (AID 488752); also: nearly all actives have a fitted effect of over 65% in size
# Method in brief: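 First, compound was pinned into RPMI 1640 medium containing 0.5% Albumax. Next, reporter-parasite-infected erythrocytes were added to 2% hematocrit and 0.1% parasitemia. After 48 h at 37 C under 5% CO2, luciferase detection reagent was added and luminescence read.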
# Thyrotropin receptor (Homo sapiens), sequence (P16473 whole entry, looked up): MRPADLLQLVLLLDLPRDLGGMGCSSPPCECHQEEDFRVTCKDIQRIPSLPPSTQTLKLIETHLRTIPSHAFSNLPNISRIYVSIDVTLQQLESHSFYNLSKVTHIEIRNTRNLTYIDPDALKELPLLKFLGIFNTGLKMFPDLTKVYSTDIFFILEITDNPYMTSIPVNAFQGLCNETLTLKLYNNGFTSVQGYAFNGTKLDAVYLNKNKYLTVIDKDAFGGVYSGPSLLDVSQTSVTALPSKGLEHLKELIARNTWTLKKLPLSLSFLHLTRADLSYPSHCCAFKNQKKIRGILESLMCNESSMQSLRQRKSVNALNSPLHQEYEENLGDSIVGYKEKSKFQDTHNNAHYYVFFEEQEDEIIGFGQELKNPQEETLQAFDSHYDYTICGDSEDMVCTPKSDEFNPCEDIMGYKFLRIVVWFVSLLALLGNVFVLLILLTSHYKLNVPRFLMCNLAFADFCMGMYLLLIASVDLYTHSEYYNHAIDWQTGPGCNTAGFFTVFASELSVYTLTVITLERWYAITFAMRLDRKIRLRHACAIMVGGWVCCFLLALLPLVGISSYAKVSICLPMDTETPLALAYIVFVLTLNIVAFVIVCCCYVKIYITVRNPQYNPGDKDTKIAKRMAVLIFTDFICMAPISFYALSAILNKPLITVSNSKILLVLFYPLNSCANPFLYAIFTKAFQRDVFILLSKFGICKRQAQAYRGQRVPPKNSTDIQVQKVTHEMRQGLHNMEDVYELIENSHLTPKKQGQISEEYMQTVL
# ATP-dependent 6-phosphofructokinase (Trypanosoma brucei brucei), sequence (O15648 whole entry, looked up): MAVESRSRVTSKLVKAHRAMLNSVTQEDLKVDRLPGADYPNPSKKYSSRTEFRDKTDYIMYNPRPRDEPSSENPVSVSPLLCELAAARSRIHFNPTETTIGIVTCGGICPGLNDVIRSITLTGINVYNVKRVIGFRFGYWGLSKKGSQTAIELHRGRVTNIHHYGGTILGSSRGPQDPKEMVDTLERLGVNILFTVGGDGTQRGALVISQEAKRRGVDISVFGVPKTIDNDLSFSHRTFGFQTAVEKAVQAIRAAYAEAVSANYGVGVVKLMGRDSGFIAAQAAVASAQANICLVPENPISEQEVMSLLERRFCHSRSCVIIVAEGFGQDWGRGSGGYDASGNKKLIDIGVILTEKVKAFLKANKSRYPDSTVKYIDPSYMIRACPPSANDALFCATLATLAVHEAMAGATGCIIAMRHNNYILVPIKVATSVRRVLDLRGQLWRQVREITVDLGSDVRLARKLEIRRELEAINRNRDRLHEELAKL
# Flap endonuclease 1 (Homo sapiens), sequence (P39748 whole entry, looked up): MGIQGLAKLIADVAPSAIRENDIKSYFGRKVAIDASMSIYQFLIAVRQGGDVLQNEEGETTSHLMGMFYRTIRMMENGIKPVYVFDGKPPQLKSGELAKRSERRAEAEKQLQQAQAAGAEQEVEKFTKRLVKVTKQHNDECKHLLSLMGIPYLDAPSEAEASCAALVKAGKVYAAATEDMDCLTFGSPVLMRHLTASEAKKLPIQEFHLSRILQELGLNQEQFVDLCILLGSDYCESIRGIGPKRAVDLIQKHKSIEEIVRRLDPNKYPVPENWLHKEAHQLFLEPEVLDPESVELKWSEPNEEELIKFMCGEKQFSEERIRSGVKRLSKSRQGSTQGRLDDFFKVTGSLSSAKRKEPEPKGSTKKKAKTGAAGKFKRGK
# Methanococcus maripaludis chaperonin (MmCpn), sequence (Q6LX38 1-543): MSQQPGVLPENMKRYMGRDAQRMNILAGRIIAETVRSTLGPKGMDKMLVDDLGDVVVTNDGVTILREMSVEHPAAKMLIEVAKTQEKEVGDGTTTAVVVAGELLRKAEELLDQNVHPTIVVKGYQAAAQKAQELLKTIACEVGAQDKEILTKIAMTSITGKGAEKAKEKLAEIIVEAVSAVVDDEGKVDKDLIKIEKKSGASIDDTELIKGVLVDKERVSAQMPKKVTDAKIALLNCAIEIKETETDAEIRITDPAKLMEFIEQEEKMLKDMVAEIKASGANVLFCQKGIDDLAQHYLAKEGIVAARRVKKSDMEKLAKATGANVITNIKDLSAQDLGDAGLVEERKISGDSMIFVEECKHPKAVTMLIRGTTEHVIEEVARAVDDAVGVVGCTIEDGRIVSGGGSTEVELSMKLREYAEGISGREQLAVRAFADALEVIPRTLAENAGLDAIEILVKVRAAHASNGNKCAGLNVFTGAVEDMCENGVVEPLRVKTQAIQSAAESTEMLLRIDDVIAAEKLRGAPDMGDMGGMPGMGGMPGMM
# Beta-2 adrenergic receptor (Homo sapiens), sequence (P07550 whole entry, looked up): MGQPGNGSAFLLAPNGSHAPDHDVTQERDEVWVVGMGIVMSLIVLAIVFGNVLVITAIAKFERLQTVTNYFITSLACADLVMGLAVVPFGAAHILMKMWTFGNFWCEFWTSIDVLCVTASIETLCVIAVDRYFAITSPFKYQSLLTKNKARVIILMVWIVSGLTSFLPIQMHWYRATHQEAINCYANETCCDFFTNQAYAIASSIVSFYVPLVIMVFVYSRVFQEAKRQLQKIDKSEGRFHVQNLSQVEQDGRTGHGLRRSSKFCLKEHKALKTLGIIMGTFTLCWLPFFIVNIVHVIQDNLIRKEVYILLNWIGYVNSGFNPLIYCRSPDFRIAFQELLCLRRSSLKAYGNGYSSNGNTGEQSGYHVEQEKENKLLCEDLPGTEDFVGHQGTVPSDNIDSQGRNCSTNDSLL
# D(1A) dopamine receptor (Homo sapiens), sequence (P21728 whole entry, looked up): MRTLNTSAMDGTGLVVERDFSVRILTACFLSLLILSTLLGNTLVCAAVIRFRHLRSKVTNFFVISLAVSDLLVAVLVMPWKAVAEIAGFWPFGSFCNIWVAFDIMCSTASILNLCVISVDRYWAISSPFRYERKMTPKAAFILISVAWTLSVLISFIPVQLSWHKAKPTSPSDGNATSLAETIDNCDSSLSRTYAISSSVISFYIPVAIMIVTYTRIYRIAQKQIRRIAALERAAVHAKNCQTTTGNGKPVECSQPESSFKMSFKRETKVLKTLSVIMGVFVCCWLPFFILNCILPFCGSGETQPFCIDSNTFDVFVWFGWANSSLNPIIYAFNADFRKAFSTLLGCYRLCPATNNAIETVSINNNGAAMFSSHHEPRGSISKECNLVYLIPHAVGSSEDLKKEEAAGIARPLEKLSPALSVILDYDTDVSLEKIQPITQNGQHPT
# Chromobox protein homolog 1 (Homo sapiens), sequence (P83916 whole entry, looked up): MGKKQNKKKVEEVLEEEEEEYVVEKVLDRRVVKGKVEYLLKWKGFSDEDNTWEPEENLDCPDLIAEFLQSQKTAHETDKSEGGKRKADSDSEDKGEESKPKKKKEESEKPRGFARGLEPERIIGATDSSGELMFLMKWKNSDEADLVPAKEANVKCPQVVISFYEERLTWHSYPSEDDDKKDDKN
# Transient receptor potential cation channel subfamily V member 1 (Homo sapiens), sequence (Q8NER1 whole entry, looked up): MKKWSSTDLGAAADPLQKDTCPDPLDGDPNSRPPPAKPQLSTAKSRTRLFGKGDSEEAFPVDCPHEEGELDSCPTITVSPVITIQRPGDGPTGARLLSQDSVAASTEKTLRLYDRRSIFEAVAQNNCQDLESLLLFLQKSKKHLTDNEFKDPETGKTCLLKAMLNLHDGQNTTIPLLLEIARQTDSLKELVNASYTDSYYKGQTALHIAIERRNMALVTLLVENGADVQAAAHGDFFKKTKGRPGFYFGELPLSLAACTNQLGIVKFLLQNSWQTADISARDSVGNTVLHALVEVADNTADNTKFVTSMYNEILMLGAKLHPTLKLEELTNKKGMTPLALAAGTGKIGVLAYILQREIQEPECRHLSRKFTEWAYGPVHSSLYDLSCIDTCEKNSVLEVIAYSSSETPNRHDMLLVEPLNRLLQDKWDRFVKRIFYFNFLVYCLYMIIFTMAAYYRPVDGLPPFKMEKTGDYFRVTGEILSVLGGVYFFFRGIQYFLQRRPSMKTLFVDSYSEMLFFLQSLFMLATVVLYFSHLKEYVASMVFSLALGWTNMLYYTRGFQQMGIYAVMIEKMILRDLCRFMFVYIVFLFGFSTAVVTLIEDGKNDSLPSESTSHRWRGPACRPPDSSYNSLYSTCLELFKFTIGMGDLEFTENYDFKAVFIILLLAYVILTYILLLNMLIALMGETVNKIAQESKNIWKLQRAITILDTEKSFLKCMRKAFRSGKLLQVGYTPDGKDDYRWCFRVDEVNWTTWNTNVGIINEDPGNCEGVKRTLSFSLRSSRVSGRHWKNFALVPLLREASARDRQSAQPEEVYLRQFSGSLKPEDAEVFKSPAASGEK
# Thyrotropin-releasing hormone receptor (Homo sapiens), sequence (P34981 whole entry, looked up): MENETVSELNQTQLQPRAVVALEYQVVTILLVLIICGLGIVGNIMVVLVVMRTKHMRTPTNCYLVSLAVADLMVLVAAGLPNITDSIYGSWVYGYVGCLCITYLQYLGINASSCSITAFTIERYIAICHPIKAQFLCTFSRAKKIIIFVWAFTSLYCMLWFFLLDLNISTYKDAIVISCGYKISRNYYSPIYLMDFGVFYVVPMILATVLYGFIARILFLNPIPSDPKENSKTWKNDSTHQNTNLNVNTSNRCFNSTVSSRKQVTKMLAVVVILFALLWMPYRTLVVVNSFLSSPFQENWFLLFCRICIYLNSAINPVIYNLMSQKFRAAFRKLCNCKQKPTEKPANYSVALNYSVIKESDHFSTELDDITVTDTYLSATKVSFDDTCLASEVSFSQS
# Thioredoxin reductase 1, cytoplasmic (Rattus norvegicus), sequence (O89049 whole entry, looked up): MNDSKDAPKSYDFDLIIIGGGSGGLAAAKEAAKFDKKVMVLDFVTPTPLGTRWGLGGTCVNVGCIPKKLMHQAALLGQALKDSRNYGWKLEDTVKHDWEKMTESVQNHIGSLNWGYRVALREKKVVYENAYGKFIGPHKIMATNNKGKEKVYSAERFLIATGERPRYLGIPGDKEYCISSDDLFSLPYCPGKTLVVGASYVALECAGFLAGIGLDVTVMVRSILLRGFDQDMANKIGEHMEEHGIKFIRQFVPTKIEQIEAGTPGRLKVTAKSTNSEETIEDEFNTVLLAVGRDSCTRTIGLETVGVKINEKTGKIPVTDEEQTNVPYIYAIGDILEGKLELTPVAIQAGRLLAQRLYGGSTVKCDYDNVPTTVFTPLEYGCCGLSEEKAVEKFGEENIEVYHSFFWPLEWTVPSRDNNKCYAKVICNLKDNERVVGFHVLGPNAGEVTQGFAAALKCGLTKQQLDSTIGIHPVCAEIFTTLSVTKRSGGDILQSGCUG
Compound,outcome [1],outcome [2],Potency [3],Potency [4],Potency [5],outcome [6],Potency [7],Potency [8],Potency [9],Potency [10],Potency [11],outcome [12],outcome [13],activation [14],Potency [15],Potency [16],Potency [17],Potency [18]
Cc1cc(Cn2cnc3c2C[C@@H](C(=O)O)N(C(=O)C(c2ccccc2)c2ccccc2)C3)ccc1N,inactive,inactive,inactive,inactive,inactive,inactive,inactive,inactive,inactive,inactive,inactive,–,–,–,–,–,–,–
C[C@]12C=CC(=O)C=C1CC[C@@H]1C2=CC[C@]2(C)[C@@H](C(=O)CN3CCN(c4cc(N5CCCC5)nc(N5CCCC5)n4)CC3)CC[C@@H]12,inactive,–,–,inactive,–,inactive,inactive,inactive,inactive,inactive,–,–,–,–,–,–,–,–
CNC(=O)c1cc2c(cn1)[nH]c1ccccc12,inactive,inactive,inactive,inactive,inactive,inactive,inactive,inactive,inactive,–,–,inactive,inactive,0.75%,–,–,–,–
N[C@H](C(=O)O)[C@H](Cc1ccccc1)C(=O)O,inactive,inactive,inactive,inactive,inactive,inactive,inactive,inactive,inactive,inactive,inactive,–,–,–,inactive,–,–,–
COc1ccc(CCn2nnnc2C2(c3ccc(C)cc3)CC2)cc1,inactive,inactive,inactive,inactive,inactive,inactive,inactive,inactive,inactive,inactive,inactive,–,–,–,inactive,–,–,–
CN1Cc2sccc2C(c2ccc(O)c(O)c2)C1 (stereo unspecified),inactive,–,16800 nM (active),inactive,inactive,inactive,–,inactive,355 nM (active),inactive,inactive,–,–,–,–,–,–,–
N#CC(=C(\N)Sc1ccccc1N)/C(C#N)=C(/N)Sc1ccccc1N,inactive,inactive,inactive,inactive,inactive,inactive,inactive,inactive,inactive,inactive,–,–,inactive,2.62%,–,–,–,–
Nc1nc2c(cnn2CCc2ccccc2)c2nc(-c3ccco3)nn12,inactive,inactive,inactive,inactive,inactive,inactive,–,inactive,inactive,–,inactive,–,–,–,inactive,–,–,–
CC(=O)O[C@H]1Cc2ccccc2N(C(N)=O)c2ccccc21,inactive,inactive,inactive,inactive,inactive,inactive,inactive,inactive,inactive,inactive,inactive,–,–,–,–,–,–,–
NC1(C(=O)O)CCCCC1,–,inactive,inactive,inactive,inactive,inactive,inactive,inactive,inactive,inactive,inactive,inactive,inactive,0.5%,–,inactive,inactive,inactive
N[C@H](C(=O)O)c1cc(O)cc(O)c1,–,inactive,inactive,inactive,inactive,inactive,inactive,inactive,–,inactive,inactive,inactive,inactive,0.0625%,inactive,inactive,inactive,inactive
CCc1ccc2c(-c3cccc(Cl)c3)nc(=O)n(CC)c2n1,inactive,inactive,inactive,inactive,inactive,inactive,inactive,inactive,inactive,inactive,inactive,–,–,–,inactive,–,–,–
C[C@H]1CC2C3CCC4=CC(=O)C=C[C@]4(C)[C@@]3(Cl)[C@@H](O)C[C@]2(C)[C@@]1(O)C(=O)CO (stereo partly specified),inactive,inactive,inactive,inactive,inactive,inactive,inactive,inactive,inactive,inactive,inactive,–,–,–,–,–,–,–
CC(=O)NNC(=O)N1Cc2ccccc2Oc2ccc(Cl)cc21,–,inactive,inactive,inactive,inactive,inactive,inactive,inactive,inactive,inactive,–,inactive,inactive,0.562%,inactive,inactive,inactive,inactive
O=C1Cc2c([nH]c3ccc(Br)cc23)-c2ccccc2N1,inactive,inactive,–,inactive,inactive,inactive,inactive,inactive,inactive,411 nM (active),–,inactive,inactive,9.25%,–,–,–,–
COc1cc(/C=C(\C#N)C(=O)Nc2nnc(C(F)(F)F)s2)ccc1OCc1ccc(C(F)(F)F)cc1C(F)(F)F,inactive,–,inactive,inactive,inactive,inactive,inactive,inactive,inactive,inactive,inactive,–,–,–,89100 nM (active),–,–,–
C=C1C[C@@]23CC[C@H]4[C@@](C)(CCC[C@@]4(C)C(=O)OC4OC(CO)C(O)C(O)C4O)[C@@H]2CC[C@]1(OC1OC(CO)C(O)C(O)C1OC1OC(CO)C(O)C(O)C1O)C3 (stereo partly specified),inactive,inactive,inactive,inactive,inactive,inactive,–,inactive,inactive,inactive,inactive,–,–,–,6 nM (active),–,–,–
